Experimental data: PubChem BioAssay (NCI)
The panel holds about 83,000 compounds, 20% with a hit somewhere; the sample as a whole holds those more often.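 Method: cells in 96-well plates; compound added at one concentration; 48 h incubation; percent growth measured; values under 10 scored active.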 Unmarked numbers belong to inactive results. Calls of active or inactive are those of the source.

Columns and labels:
Assay in all cases: NCI-60 one-dose screen, 48 h (100 = growth as untreated, 0 = no growth, -100 = all killed)
Details in all cases: 10 µM unless noted
HCT-15 colon = system: HCT-15 colon
SNB-75 CNS = system: SNB-75 CNS
SNB-19 CNS = system: SNB-19 CNS
U251 CNS = system: U251 CNS
PC-3 prostate = system: PC-3 prostate
SK-MEL-5 melanoma = system: SK-MEL-5 melanoma
UACC-62 melanoma = system: UACC-62 melanoma
LOX IMVI melanoma = system: LOX IMVI melanoma
SK-MEL-28 melanoma = system: SK-MEL-28 melanoma
SK-MEL-2 melanoma = system: SK-MEL-2 melanoma
EKVX NSCLC = system: EKVX NSCLC
SN12C renal = system: SN12C renal
UO-31 renal = system: UO-31 renal
TK-10 renal = system: TK-10 renal
ACHN renal = system: ACHN renal
CAKI-1 renal = system: CAKI-1 renal
A498 renal = system: A498 renal
CCRF-CEM leukemia = system: CCRF-CEM leukemia
MOLT-4 leukemia = system: MOLT-4 leukemia

Row | SMILES | growth (HCT-15 colon) | growth (SNB-75 CNS) | growth (SNB-19 CNS) | growth (U251 CNS) | growth (PC-3 prostate) | growth (SK-MEL-5 melanoma) | growth (UACC-62 melanoma) | growth (LOX IMVI melanoma) | growth (SK-MEL-28 melanoma) | growth (SK-MEL-2 melanoma) | growth (EKVX NSCLC) | growth (SN12C renal) [%] | growth (UO-31 renal) | growth (TK-10 renal) | growth (ACHN renal) [%] | growth (CAKI-1 renal) | growth (A498 renal) | growth (CCRF-CEM leukemia) | growth (MOLT-4 leukemia)
1 | COc1ccc(C(=O)OC2C(OC3C(O)COC(O[C@H]4C[C@H]5[C@@H]6CC=C7C[C@@H](O)CC[C@]7(C)[C@H]6CC[C@]5(C)[C@H]4[C@H](C)C(=O)CCC(C)C)C3OC(C)=O)OCC(O)C2O)cc1 (stereo partly drawn) | -51.5% (active) | -9.67% (active) | -22.8% (active) | -42.8% (active) | -32.6% (active) | -77.1% (active) | -49.9% (active) | -49.8% (active) | -54.6% (active) | -52% (active) | 7.53% (active) | 44.3 | -35.7% (active) | -20.1% (active) | 28.6 | -31.1% (active) | -82.2% (active) | -23.2% (active) | -42.4% (active)
2 | NNc1ccc(S(N)(=O)=O)cc1 | 110% | 89.9% | – | – | 90.2% | 100% | – | 86.4% | 108% | – | 103% | – | 91.6% | – | 105 | 97.8% | – | 9.37% (active) | 102%
3 | COc1cccc(-c2cc(-c3cccs3)c(C#N)c(=O)[nH]2)c1 | 97.8% | 98.4% | 99.9% | 100% | 103% | 107% | 96.3% | 99.5% | 115% | 107% | 106% | 103 | 89.4% | 122% | 102 | 96.8% | 100% | 100% | 107%
4 | Cc1ccc(C)c2c1SC1=NNC(Oc3ccc(Cl)cc3)=C(C#N)C(=N)N12 | 104% | 92.2% | 110% | 98.4% | 85% | 93.5% | 97.1% | 99.7% | 107% | 132% | 100% | 117 | 85.3% | 125% | 90.6 | 87.4% | 87.1% | 96.8% | 85.2%
5 | N=C(N)c1ccc(NCCNc2ccc(C(=N)N)cc2)cc1 | 90.6% | 101% | 116% | 89.8% | 123% | 82% | 81.8% | 86.8% | 114% | 97.3% | 102% | 46 | 87.2% | 111% | 85.5 | 74.3% | 90.2% | -71.7% (active) | -52.9% (active)
6 | COc1ccc2c(c1)sc1nc(-c3ccccc3)c(-c3cccc4ccccc34)n12 | 23% | 23.2% | 29.8% | 21.3% | 24.3% | 24.9% | 35.5% | 38.6% | 52.1% | 27.5% | 28.7% | 44.7 | 47.7% | 37.9% | 49.1 | 29.3% | 0.895% (active) | 22.3% | 27.1%
7 | CC(C)N(C(=S)SSC(=S)N(C(C)C)C(C)C)C(C)C | 97.7% | 102% | 109% | 94.5% | 86.4% | 109% | 105% | 97.1% | 100% | 109% | 110% | 101 | 80.3% | 100% | 98.2 | 85.8% | 97.8% | 87.5% | 105%
8 | COC(=O)[C@@H](Cc1c[nH]c2ccccc12)NC(=O)/C=C/c1ccccc1 | 13.7% | 15.3% | 46.4% | 14.2% | 18.7% | 31.4% | 44.1% | 38.3% | 44.3% | 16.6% | – | 50.7 | 36.8% | 54.1% | 39.2 | 31.7% | -9.95% (active) | – | 24.1%
9 | C[N+](C)(C)CCCCCCCCCC[N+](C)(C)C | 107% | 89.3% | 98.7% | 91.1% | 89.3% | 97.4% | 91.7% | 84.7% | 104% | – | 96.3% | 85.9 | 96.1% | – | 112 | 104% | 123% | 72.4% | 99.4%
10 | CS(=O)(=O)c1ccc(Cl)c([N+](=O)[O-])c1 | 99.4% | 114% | 105% | 109% | 77.8% | 106% | 112% | 88.2% | 127% | 99.8% | 104% | 107 | 5.92% (active) | 108% | 108 | -88.3% (active) | 106% | – | 53.2%
